DT40 TDP1 no CPT = qHTS for Inhibitors of human tyrosyl-DNA phosphodiesterase 1 (TDP1): qHTS in cells in absence of CPT. Potency, µM (top dose mostly 46.2 µM), for the others: at the highest dose activity change, negative = growth inhibition, most hits filed as inhibitors. DT40 Tdp1-/- hTDP1 cells, no CPT, ATP luminescence, 48 h. AID 686978, 2013. 15% of 420,000 active; also: potency is read from the fitted curve at half-maximal effect; nearly all actives have a fitted effect of over 55% in size
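Camptothecin absent (DMSO only). Human TDP1-complemented DT40 knockout cells, 400 cells/well, 37 °C for minimum 48 hr; ATP measured via CellTiter-Glo, 30 min dark incubation, luminescence.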
ELG1 repair inh = blocks ELG1-dependent DNA repair in HEK293T cells | HEK293T ELG1-luciferase reporter, luminescence, 16 h; DNA damage induced by 5-fluorouridine | Potency, µM (titrated, usually from 46.1 µM), for the others: at the top dose activity change, negative = inhibition, most hits filed as inhibitors | 2.3% of 330,000 active; also: potency is read from the fitted curve at half-maximal effect; nearly all actives have a fitted effect of over 55% in size
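Reporter activity after DNA damage by 5-fluorouridine is monitored. Compound-treated cells incubate 16 hr at 37 °C, then ONE-Glo is added for 30 min before luminescence reading.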
HT1080NT lethal = kills 2HG-producing HT-1080-NT fibrosarcoma cells | HT-1080-NT fibrosarcoma viability, CellTiter-Glo ATP luminescence, 48 h | Potency, µM (highest dose often 46.1 µM), for inactives: top-dose activity, negative = less viability, most hits filed as cytotoxic | 1.6% of 360,000 active | AID 686970;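 also: NT is the 2HG producing partner of a matched IDH1 knockdown line; potency is read from the fitted curve at half-maximal effect; 0% = DMSO-treated cells and -100% = media-only wells without cells; nearly all actives have a fitted effect of over 55% in size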
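Luminescent CellTiter-Glo readout after 48 hours of compound exposure at 37 degrees C defined viability of HT-1080-NT cells. Activity was normalized to DMSO wells and cell-free media wells; concentration-response curves were fitted and assigned curve classes.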
HT1080 IDH1KD tx = toxicity to HT-1080 IDH1 knockdown cells (counter line). HT-1080 IDH1 knockdown viability, ATP luminescence, 48 h. Potency, µM (doses to about 46.1 µM), for inactives: at the top dose activity, negative = toxicity, actives largely listed as cytotoxic. 2% of 360,000 active;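 also: potency is read from the fitted curve at half-maximal effect; 0% = DMSO wells and -100% = cell-free medium wells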
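Cytotoxicity counter-line: IDH1KD HT-1080, 48 h, CellTiter-Glo. Curves classed by r2, magnitude and activity.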
IL1B secr inh = inflammasome signaling inhibition, IL-1 beta readout; 4.7% of 360,000 active; AID 743279; activity change, % at 57.5 µM; THP-1 LPS/ATP IL-1B secretion, AlphaLISA, 16 h; active compounds read low; in the data active = activity change below about -50%; inconclusive = mostly about -30% to -49%
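THP-1 cells pretreated 1 hr with compounds (up to 57.5 uM final), then stimulated with LPS (250 ng/mL final) plus ATP (1.25 mM final); secreted IL-1B measured by AlphaLISA after 16 hr, decreased signal indicating inhibition.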
TDP1 cell CPT = DT40-hTDP1 cell growth loss with CPT. chicken DT40 Tdp1-/-;hTDP1 cells + 20 nM CPT, ATP luminescence, 48 h. Potency, µM (series often up to 46.2 µM), without a hit: at the top dose activity change, negative = growth inhibition, usual class: inhibitors. 12% of 420,000 active. AID 686979; also: potency is read from the fitted curve at half-maximal effect; nearly all actives have a fitted effect of over 55% in size
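Cell growth measured by CellTiter-Glo luminescence after a minimum 48 h, 37 C compound exposure with 20 nM CPT in Tdp1-knockout DT40 cells stably expressing hTDP1, seeded 400/well; qHTS titration format.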
* = called active by the depositor; ? = inconclusive; / = not tested or not shown; [ ] = dose if it differs, or a comment. The list is not random: actives were taken first. Their share in the collection is about 19%. Unless noted, calls follow the shape of the dose curve; as a rule, active = well fitted curve in the direction sought with a large enough effect; inconclusive = small, poorly fitted or top-dose-only effect, or another doubt; inactive = no such curve, though single readings can be large; an effect the other way counts as inactive or inconclusive. Unless noted, % is scaled to controls: 0 for no effect and ±100 for the full control effect.

SMILES	DT40 TDP1 no CPT	ELG1 repair inh	HT1080NT lethal	HT1080 IDH1KD tx	IL1B secr inh	TDP1 cell CPT
Cc1cccc(CN2CCN(CC(=O)NCCCN3CCCC3=O)C2=O)c1	6%	?	13%	8%	6	4%
COc1ccccc1N(C)c1cc2c(c3c1ccn3C)C1CCC2O1 (stereo not given)	?	/	23µM*	?	0	23µM*
Cc1nc(SCC2(C)CC2(Cl)Cl)n[nH]1 (stereo not given)	-12%	-4%	10%	9%	24	5%
N#Cc1ccc(OCC(=O)n2cc(C(=O)c3cc(Cl)cc(Cl)c3O)cn2)cc1	?	-13%	0%	0%	28	?
O=S(=O)(NN1CCOCC1)c1ccc(Br)cc1	6%	6%	22%	10%	-3	?
COc1ccc(Cc2nc3ccc(C(=O)N4CCCC4)cc3o2)cc1OC	21µM*	?	2%	-9%	0	?
COc1ccc2sc(N(CCCN(C)C)C(=O)c3ccc(C(=O)c4ccccc4)cc3)nc2c1	?	-8%	?	?	-88*	16µM*
CCOCCCNC(=O)c1cc(Sc2cccc(Cl)c2)nc2ccccc12	15µM*	/	/	/	/	?
CC(=O)c1cccc(Nc2cc(C)nc3ccccc23)c1	-16%	9%	-5%	-10%	50	?
COc1ccc2ccccc2c1/C=N/NC(=S)NCCN1CCOCC1	-12%	?	4%	-2%	-15	16µM*
COc1ccc(NC2CCCN(C(=O)CSc3ccncc3)C2)cc1 (stereo not given)	?	-6%	4%	6%	5	-18%
COc1ccc(CNC(=O)C(=O)NCC2CCCN2S(=O)(=O)c2cccs2)cc1 (stereo not given)	?	0%	0%	-11%	-3	?
COc1ccc(-c2cc(-c3ccc(OC)cc3)nc(-c3ccc4c(c3)NC(=O)CO4)c2)cc1	?	?	?	?	71	?
Cn1c(C(=O)Nc2ccc(OC(F)(F)F)cc2)cc2c(=O)n3ccccc3nc21	?	/	/	/	/	-7%
Oc1c(Cl)cc(Cl)cc1/C=N/NC(=S)NC1CC2C=CC1C2 (stereo not given)	12µM*	15µM*	?	21µM*	-13	?
COC(=O)[C@]12CCCCC=C1N(Cc1ccccc1)C(=O)[C@H](CC(=O)NCCCN1CCCC1=O)C2	-17%	/	10%	12%	-4	-1%
Cc1noc(C)c1C(=O)N1CCC2(CC1)CCN(c1cccc(-c3ccccc3)c1)CC2	4.6µM*	/	/	/	/	?
CCOc1ccccc1NC(=O)c1nc(S(=O)(=O)Cc2cccc(C)c2)ncc1Cl	0.65µM*	?	1%	-4%	0	1.2µM*
Cc1ccc(NC(=O)Cn2c(=O)n(Cc3nc(C)no3)c(=O)c3cc4c(cc32)OCO4)c(Cl)c1	-12%	/	/	/	/	7%
Cc1ccccc1OCC(=O)Nc1ccc2nc(SCc3ccccc3)sc2c1	4%	/	/	/	/	-13%
O=c1[nH]c(Cl)nc2c1ncn2C1OC(CO)C(O)C1O (stereo not given)	6%	/	/	/	/	9%
O=C(NC1CC(=O)N(c2ccccc2)C1)c1cccs1 (stereo not given)	?	/	/	/	/	-14%
NC(=O)Nc1ccc(C(=O)OCC(=O)N2CCCC2=O)cc1	6%	14%	2%[9.24 µM]	4%	-11	1%
O=C(COc1cccnc1[N+](=O)[O-])c1ccc(Cl)s1	16µM*	-1%	13%	2%	-11	16µM*
